Experimental findings from PubChem BioAssay (NCATS) are described below.

This assay is described as follows: qHTS for identification of novel therapeutic agents for treatment of microphthalmiaassociated transcription factor (MiT) renal cell carcinoma (RCC) (AID 1963991). The following applies: CellTiter-Glo, 48 h; for Potency: active = Z-AUC below -0.8 in all three lines; for z-score: stronger effect = lower value. The source says: PI: Marston Linehan Ph.D.
Urologic Oncology Branch, Center for Cancer Research (CCR)
National Cancer Institute (NCI), National Institute of Health (NIH), Bethesda, Maryland
MiT-Renal Cell Carcinoma (RCC) is characterized by genomic translocations involving microphthalmia-associated transcription factor (MiT) family members TFE3, TFEB, or MITF. MiT-RCC represents a specific subtype of sporadic RCC that is predominantly seen in young patients and can present with heterogeneous histological features making diagnosis challenging. Moreover, the disease biology of this aggressive cancer is poorly understood and there is no accepted standard of care therapy for patients with advanced disease. Tumor-derived cell lines have been established from human TFE3-RCC providing useful models for preclinical studies. TFE3-RCC tumor derived cell lines and their tissues of origin were characterized by IHC and gene expression analyses. An unbiased high-throughput drug screen was performed to identify novel therapeutic agents for treatment of MiT-RCC. Potential therapeutic candidates were validated in in vitro and in vivo preclinical studies. Mechanistic assays were conducted to confirm the on-target effects of drugs. The results of a high-throughput small molecule drug screen utilizing three TFE3-RCC tumor-derived cell lines identified five classes of agents with potential pharmacological efficacy, including inhibitors of phosphoinositide-3-kinase (PI3K) and mechanistic target of rapamycin (mTOR), and several additional agents, including the transcription inhibitor Mithramycin A. Upregulation of the cell surface marker GPNMB, a specific MiT transcriptional target, was confirmed in TFE3-RCC and evaluated as a therapeutic target using the GPNMB-targeted antibody-drug conjugate CDX-011. […] The results of the high-throughput drug screen and validation studies in TFE3-RCC tumor-derived cell lines have provided in vitro and in vivo preclinical data supporting the efficacy of the PI3K/mTOR inhibitor.
SEQUENCE No. (e.g., 1, 2, 3, etc.); […] (e.g., Cells, Incubation, Reagent, etc.); VALUE; DESCRIPTION.
1; Cells; 3 uL; white, solid-bottom Grenier assay plate.
2; Compounds; 23 nL; Kalypsis pin-tool (Wako USA).
3; Incubation; 48 hr; 37 C, 5% CO2, 95% humidity.
4; Reagent; 3 uL; CellTiter-Glo reagent (Promega).
5; Incubation; 15 min; room temperature.
6; Detection; Luminescence; ViewLux plate reader (PerkinElmer).
NOTES (numbers refer to Sequence numbers above)
1. Quantitative high-throughput screening (qHTS) of 1912 pharmacologically defined small molecule compounds was conducted on three TFE3-fusion cell lines bearing three different fusion partners (UOK109, UOK124, UOK145). Briefly, 500 cells in complete growth media were plated into white, solid-bottom, 1536-well tissue culture treated plates (Grenier Cat. 789173-F) using a Multidrop Combi cassette dispenser.
2. Twenty-three nanoliter of 1912 pharmacologically defined small molecule compounds of the NCATS Mechanism Interrogation PlatE (MIPE) version 4.0 were added to each assay plate using a Pintool Dispenser (Wako) equipped with 1536 pin head.
3. Plates were covered with stainless steel gasketed lids and incubated for 48 hours at standard cell culture conditions.
4. Viability was assessed by adding 3uL of CellTiter-Glo detection reagent (Promega).
5. Plates were covered with gasket lids and incubated for 15 minutes at room temperature.
6. Luminescence was measured on a ViewLux plate reader (PerkinElmer). Post-screen data processing used DMSO controls as 100% viability and empty wells as 0% viability and dose response curve fitting was done for all 11 concentrations for each compound.

Where [1] appears, read: TFE3-RCC UOK109 viability, measured here: UOK109 Z-AUC.
The mark [2] stands for this setting: TFE3-RCC viability, measured here: UOK124 Z-AUC.
The mark [3] stands for this setting: TFE3-RCC viability, measured here: UOK145 Z-AUC.

Results filed as inconclusive are left out. Calls of active or inactive are those of the source.
Potency is read from the fitted curve at half-maximal effect.

As to `COc1ccc(-c2cc3c(C)nc(N)nc3n(C3CCC(OCCO)CC3)c2=O)cn1` (stereo not given), where the note is “TFE3-RCC UOK109 viability”, the Potency is 11.8 nM (active). Also, the z-score by setting is: under setting [1], -2.89; under setting [2], -1.31; under setting [3], -2.61.
`CCOc1cc2ncc(C#N)c(Nc3ccc(F)c(Cl)c3)c2cc1NC(=O)C=CCN(C)C`: the Potency (TFE3-RCC UOK109 viability) is 11.8 nM (active). The z-score under setting [1] is -2.91, the z-score under setting [2] is -1.47 and the z-score under setting [3] is -1.07.
In the case of `CC(NCc1ccc2c(c1)nc(NC(=O)c1ccc(-c3cn[nH]c3)s1)n2CC(C)(C)O)C(C)(C)C` (stereo not given), the Potency (TFE3-RCC UOK109 viability) was 935 nM (active). The z-score by setting is: under setting [1], -1.95; under setting [2], -2.39; under setting [3], -1.22.
With `Cc1ccc(-c2ncn(-c3ccc(Nc4nccc(-c5cccc(N6CCOCC6)c5)n4)cc3)n2)cn1`, the Potency (TFE3-RCC UOK109 viability) was 264 nM (active). Besides, the z-score runs as follows: under setting [1], -1.3; under setting [2], -2.07; under setting [3], -1.38.
The corresponding values for `COc1c(OCCCN2CCOCC2)ccc2c3n(c(=NC(=O)c4cnc(N)nc4)nc12)CCN3` are 40.7 nM (active), -1.18, -2.73 and -1.79.
With `CC(C)[C@H](C(=O)Nc1ccc(C(=O)NO)cc1)c1ccccc1`, under “TFE3-RCC UOK109 viability”, the Potency was 1870 nM (active). Moreover, the z-score was -1.43 under setting [1], -1.8 under setting [2] and -1.54 under setting [3].
For `CC(C)c1cc(-c2n[nH]c(=O)n2-c2ccc3c(ccn3C)c2)c(O)cc1O` the same measures were 74.3 nM (active), -1.34, -0.923 and -1.27.
Consider `Clc1cccc(-c2nnnn2Cc2cccnc2)c1Cl`, for which the z-score is, setting by setting: under setting [1], 0.93; under setting [2], 0.545; under setting [3], 0.374.
The corresponding values for `CCOc1ccccc1OCCNC(C)Cc1ccc(OC)c(S(N)(=O)=O)c1` (stereo not given) are -0.0547, 0.341 and 2.03.
As for `CC(C)c1noc(N2CCC(COc3ccc(-c4ccc(S(C)(=O)=O)cc4)nc3)CC2)n1`, the z-score is 0.525 under setting [1], 0.308 under setting [2] and 0.324 under setting [3].
The corresponding values for `O=C(C=Cc1c(C(=O)O)[nH]c2cc(Cl)cc(Cl)c12)Nc1ccccc1` are 0.0645, 0.537 and 0.334.
